Assay outcomes as filed in PubChem BioAssay.
HCMV inh: inhibitors of human cytomegalovirus; AID 1259415; 410,000 tested, 4.5% active; HFF cells, HCMV-luciferase reporter, 72 h; hits give low values; activity change, negative = inhibition, % at 57.5 µM; in the data active means activity change below about -60%; inconclusive means no clear call, values can overlap the other calls; inactive means above about -39%
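Screen run at 2 compound doses on HFFs infected with reporter HCMV, MOI 1 PFU/cell. Luciferase activity from cell lysates at 72 h post infection gave inhibition relative to buffer-only and Salinomycin wells.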
Marburg entry inh: Marburg virus entry inhibition; AID 540276; Potency, µM (doses to about 37.8 µM), usual class: inhibitors; 300,000 tested, 1.8% active; Marburg virus pseudotyped entry inhibition, cell reporter; calls by dose curve; tested in HEK293 cells
Lassa entry inh: Lassa virus entry inhibition. Potency, µM (titrated, usually from 37.9 µM), hits mostly inhibitors. Lassa virus pseudotype entry inhibition, cell reporter. AID 540256. 300,000 tested, 1.2% active; calls by dose curve; tested in HEK293 cells; further: nearly all actives have a fitted effect of over 50% in size
HCV inhibitor: blocks hepatitis C virus | Huh7.5.1 HCVcc-Cre infection, luciferase reporter, 44 h | Potency, µM (highest dose often 41.8 µM), actives largely listed as inhibitors | 340,000 tested, 3.4% active | AID 651820; active means well fitted inhibition curve with a large enough effect; inconclusive means small, poorly fitted or top-dose-only effect, or another doubt; inactive means no such curve, though single readings can be large or run the other way
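Seed cells (1,000/well) for 4 h; treat with compound and infect with HCVcc-Cre, moi about 0.5. Incubate 44 h, then detect luciferase activity.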
FMDV antiviral: foot and mouth disease virus antiviral activity. Potency, µM (series often up to 57.9 µM), usual class: inhibitors. AID 1159524. FMDV antiviral cell-based qHTS. 410,000 tested, 1.2% active; calls by dose curve; tested in HEK293T cells; further: read-out not given here; nearly all actives have a fitted effect of over 45% in size
Each line names hits and unclear results; the compound was inactive in the other large screens. This is a sample that favours compounds with a hit; in the whole collection about 7.9% have one here.

CC(C)(C)NC(=O)C(c1ccc(O)cc1)N(Cc1ccc2c(c1)OCO2)C(=O)CCl (stereo unspecified)	none (no result: Marburg entry inh, Lassa entry inh, HCV inhibitor)
Cn1c(SCC(=O)NC(C)(C)C)nnc1-c1ccc(C(C)(C)C)cc1	HCMV inh -60, HCV inhibitor inconclusive (no result: FMDV antiviral)
COc1ccccc1NC(=O)N(Cc1ccco1)Cc1cc2ccc(C)c(C)c2[nH]c1=O	Marburg entry inh inconclusive, Lassa entry inh inconclusive, HCV inhibitor inconclusive, FMDV antiviral inconclusive
S=C(Nc1ccccc1)N1CCN(C/C=C/c2ccccc2)CC1	Marburg entry inh inconclusive, Lassa entry inh inconclusive, HCV inhibitor inconclusive
CN(C(=O)c1cccc(NC(=O)Cc2ccc(NC(=O)C3CCCN(C(=O)C4CCCC4)C3)cc2)c1)C1CCCC1 (stereo unspecified)	HCV inhibitor 10µM, FMDV antiviral inconclusive (no result: Marburg entry inh, Lassa entry inh)
COc1ccccc1-n1c(N)c(C(=O)NC[C@H]2CCCO2)c2nc3ccccc3nc21	none (no result: HCMV inh, Lassa entry inh, HCV inhibitor, FMDV antiviral)
C#CCn1c(S(=O)(=O)Cc2ccc(OC)cc2)nc(-c2ccccc2)c1-c1ccccc1	Marburg entry inh 4.1µM, Lassa entry inh inconclusive
C=CCn1cc(C(=O)OC)c(=O)c2cc(S(=O)(=O)N(CC)CC)ccc21	none (no result: FMDV antiviral)
CCN1CCN(Cc2cc(OC)c(OC)cc2[N+](=O)[O-])CC1	none
COCCCNC(=O)C1CCCN(S(C)(=O)=O)C1 (stereo unspecified)	none
Cc1cc(N2CCN(c3ncccn3)CC2)nc2c(C)cccc12	Marburg entry inh inconclusive, HCV inhibitor inconclusive, FMDV antiviral inconclusive (no result: HCMV inh)
CC(=O)OC[C@H]1O[C@H](CCON=C(C)CCN2CCCCc3nc(C)c(C)cc32)C=C[C@H]1OC(C)=O	none (no result: HCMV inh, Lassa entry inh, HCV inhibitor, FMDV antiviral)
Cc1cccc(COc2ccccc2C(=O)N(C)CC(=O)Nc2cccc(F)c2)c1	HCV inhibitor inconclusive (no result: Marburg entry inh, Lassa entry inh)
CN(C)c1nc(OCCOC(=O)c2ccccc2)nc(N(C)C)n1	HCV inhibitor 25.1µM
CC(=O)Nc1ccc(OCc2cccc3ccccc23)cc1	HCMV inh -79.2 (no result: Marburg entry inh, Lassa entry inh)
C=CCOCCN1C(=O)C2C(c3ccccc3)C=CC(c3ccccc3)C2C1=O (stereo unspecified)	Marburg entry inh inconclusive, FMDV antiviral inconclusive
O=c1nc(Nc2ccc(OCc3ccccc3)cc2)sc2ncccc12	HCMV inh -88, Marburg entry inh inconclusive, Lassa entry inh inconclusive
COc1ccc2[nH]cc(CCNc3ncncc3-c3ccc4c(c3)OCO4)c2c1	FMDV antiviral 20µM (no result: HCMV inh, Marburg entry inh, Lassa entry inh, HCV inhibitor)
Cc1cc2nc(-c3ccc(F)cc3)c(CC3CCCCC3)n2c(C)c1Br	none (no result: Marburg entry inh, Lassa entry inh, HCV inhibitor)
CCc1cc(=O)oc2c(CNCc3c(F)cccc3Cl)c(O)ccc12	none
Cc1cc(NC(=O)Nc2cccc(Cl)c2)n(-c2ccccn2)n1	Marburg entry inh inconclusive, HCV inhibitor 11µM
CCCCOc1ncnc2c1[nH]c1ccc(F)cc12	HCMV inh -94, Marburg entry inh inconclusive, Lassa entry inh inconclusive, HCV inhibitor 2.8µM (no result: FMDV antiviral)
COc1cc(C(=O)OCC(=O)Nc2cccc(S(=O)(=O)N3CCOCC3)c2)ccc1OCC(C)C	none
Cc1ccc(Cn2c(C(=O)O)c(CNCc3ccc(OC(C)C)cc3)c3ccc(C)cc32)cc1	HCMV inh -104.7, Lassa entry inh inconclusive, FMDV antiviral inconclusive (no result: Marburg entry inh, HCV inhibitor)
CCOC(=O)c1nn(-c2cccc(OC)c2)c2nc(Nc3ccccc3)cc(=O)n12	HCV inhibitor 11µM
Cc1sc2ncnc(NCC(O)c3ccccc3)c2c1C (stereo unspecified)	HCMV inh -73.8, Marburg entry inh inconclusive, Lassa entry inh inconclusive, HCV inhibitor 11.2µM
O=C(Nc1ccc(N2CCOCC2)cc1)c1cccc2c(Br)cccc12	none
C#CCN(C[C@H]1[C@H](OC(=O)Nc2cccs2)[C@H](OC(=O)Nc2cccs2)CN(C(=O)OC(C)C)N1C(=O)OC(C)C)S(=O)(=O)c1ccc(C)cc1	HCMV inh -79 (no result: Marburg entry inh, Lassa entry inh, HCV inhibitor, FMDV antiviral)
Cc1ccc(N2CCN(C(=O)C3CCN(c4ncnc5c4nc4n5CCCCC4)CC3)CC2)c(C)c1	HCMV inh -62, Lassa entry inh inconclusive, FMDV antiviral inconclusive (no result: Marburg entry inh, HCV inhibitor)
CCOC(=O)C1=CN(CCNC(=O)OC(C)(C)C)C(=O)NC1c1ccccc1 (stereo unspecified)	none (no result: HCMV inh, Lassa entry inh, HCV inhibitor, FMDV antiviral)
O=C(O)CC1(CC(=O)N2CCOCC2)CCCC1	none
Cc1ccc2c(CNCCc3ccco3)c(C(=O)O)n(Cc3ccc(F)cc3)c2c1	HCMV inh -108.7 (no result: Marburg entry inh, HCV inhibitor)
CCc1nc2cc(C(=O)N[C@H]3CCCCNC3=O)cc(NC(=O)c3ccccc3OC)c2n1C	none (no result: HCMV inh, Marburg entry inh, Lassa entry inh, HCV inhibitor)
O=C(NN=Cc1ccc2c(c1)OCO2)c1ccccc1	Marburg entry inh inconclusive, Lassa entry inh inconclusive
CC(C)c1ccc(/C=C2\SC(=O)N(CC(=O)NC3CCS(=O)(=O)C3)C2=O)cc1 (stereo unspecified)	HCV inhibitor inconclusive (no result: Marburg entry inh, Lassa entry inh)
Cn1nc(C(=O)NCc2ccccc2Cl)c2c1-c1ccccc1S(=O)(=O)C2	none (no result: Marburg entry inh)
CC1(C)Cc2ccccc2-c2nnc(SCC(=O)Nc3nc4ccccc4s3)n21	HCMV inh -83, FMDV antiviral inconclusive
O=C(NC1CCCCC1)c1cccc2c1C(=O)c1ccc(N3CCC(Cc4ccccc4)CC3)cc1S2(=O)=O	none (no result: Marburg entry inh, Lassa entry inh)
COc1ccc(CCN2C(=O)c3[nH]nc(-c4ccccc4O)c3C2c2ccccc2)cc1OC (stereo unspecified)	HCMV inh inconclusive, Marburg entry inh inconclusive, Lassa entry inh 18µM, HCV inhibitor 11µM, FMDV antiviral inconclusive
COC(=O)C1=C(C)N(Cc2ccccc2)C(=NCc2cccc(Cl)c2)N[C@H]1c1ccccc1	HCV inhibitor inconclusive (no result: HCMV inh, Marburg entry inh, Lassa entry inh)
Cc1ccc(C(=O)NNC(=O)Cn2nnc3ccccc32)cc1	Lassa entry inh inconclusive
Cc1ccc(CN2CCC(c3cc(-c4ccc(Cl)cc4)n[nH]3)CC2)cc1	HCMV inh -99, Marburg entry inh inconclusive, Lassa entry inh inconclusive, HCV inhibitor 13µM, FMDV antiviral inconclusive
Cc1nc(C(=O)NNC(=O)c2ccc(Cl)cc2)cs1	HCMV inh -101, Marburg entry inh inconclusive, HCV inhibitor inconclusive
N#C/C(=C(/O)COC(=O)CSc1ccc2ccccc2c1)c1nc2ccccc2[nH]1	HCMV inh -101.5, Marburg entry inh inconclusive
COc1ccc(CC(=O)NCCCCc2ccccc2)cc1OC	Marburg entry inh inconclusive
CCOC(=O)N1CCN(C(=O)CNC(=O)c2ccc(Br)o2)CC1	none
Cc1cc(NC(=O)c2ccc(F)cc2)n(-c2ccccn2)n1	Lassa entry inh inconclusive, HCV inhibitor 8.9µM
Cc1ccccc1OCC(O)Cn1c(=N)n(CCN2CCCCC2)c2ccccc21 (stereo unspecified)	HCMV inh -92, Marburg entry inh inconclusive, Lassa entry inh inconclusive, FMDV antiviral inconclusive (no result: HCV inhibitor)
Cc1nc2ccccn2c1C(=O)N/N=C/c1ccc([N+](=O)[O-])o1	HCMV inh -74.3, HCV inhibitor inconclusive (no result: Marburg entry inh, Lassa entry inh)
COCCNCCCOc1ccc(Cl)cc1Br	none (no result: Marburg entry inh, Lassa entry inh)
CN1C(=O)c2c(sc3c2CC(C)(C)SC3)N2CCN=C12	HCV inhibitor 11µM, FMDV antiviral inconclusive
COCCN(C(=O)CNC(=O)c1ccco1)C(C(=O)NC1CCCC1)c1ccccc1F (stereo unspecified)	none
CNC(=O)c1nnsc1S(=O)c1ccc(Cl)cc1 (stereo unspecified)	Marburg entry inh inconclusive, Lassa entry inh inconclusive, HCV inhibitor inconclusive, FMDV antiviral inconclusive
COc1ccccc1-c1c(C#N)c(N)nc2c1CCc1ccccc1-2	Marburg entry inh inconclusive, Lassa entry inh inconclusive, HCV inhibitor inconclusive, FMDV antiviral 32µM
